Many of the other results were omitted from the sample, so hits are more common in it than they were.
Tg IFNy HTS: T. gondii growth inhibition with IFN-gamma, primary screen, cell-based; Toxoplasma gondii growth in IFN-gamma-treated host cells; hits give low values; activity change, negative = inhibition, % (no concentration beside the values); 69,000 compounds, 3.8% hits; in the data active = activity change below about -70%, passing the limit was not always enough;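 note: host cells are HeLa cells infected with Toxoplasma gondii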
* marks the source's active call; other numbers are inactive results; i = inactive; ! = not confirmed by another sample.

SMILES	Tg IFNy HTS
Cc1ccc(C)c(C(=O)Nc2ccc(-c3nc(Cn4cccn4)c(C)o3)cc2)c1	126.9
CC(=O)Nc1nc(C)c(-c2ccc(Cl)c(S(=O)(=O)NCCO)c2)s1	-80.7*
Cc1cccc(C)c1NC(=O)c1c(O)c2ccccc2n(-c2ccccc2)c1=O	-104.9*
N#Cc1cccc(-c2ccc(C3[C@@H]4CN(C(=O)Cc5ccncc5)C[C@H]3N4)cc2)c1 (some centres not stated)	13.7
CCOc1cccc(C2c3[nH]c4ccccc4c3CCN2C(=O)COc2ccccc2)c1 (configuration not stated)	i
CCC(=O)N1CC2(CCN(C(=O)Nc3ccccc3F)CC2)c2c([nH]c3cc(OC)ccc23)[C@H]1CO	109.6
Cc1cnn(Cc2nc(-c3ccc(NC(=O)c4c(F)cccc4F)cc3)oc2C)c1	-68.0
Cc1cccc(CN2CCc3onc(CN(C)C)c3C2)n1	-2.0
CS(=O)(=O)N1Cc2ccccc2C2(CCN(C3CCOCC3)CC2)C1	47.4
Cc1ccc(-c2ccccc2NC(=O)CS(=O)CC(=O)Nc2ccc(C)c(Cl)c2)o1 (configuration not stated)	33.1
COc1ccc(CCNC(=O)c2cncc(NS(=O)(=O)c3ccc4c(c3)OCCO4)c2)cc1OC	40.6
CC1(C)Cc2ccccc2CN1C(=O)c1cn(CC2CCCNC2)nn1 (configuration not stated)	2.1
COc1cc(C(=O)ON=C2C3CC4CC(C3)CC2C4)cc(OC)c1OC	-106.0*
O=c1[nH]nc(-c2cc3c(s2)CCCC3)o1	-99.6*
CCCN(C)C[C@@H]1Oc2cc(/C=C/c3ccccc3)ccc2S(=O)(=O)N([C@@H](C)CO)C[C@H]1C	-90.8*
CCOC(=O)C1CN(S(=O)(=O)c2ccc(C)cc2)c2ccccc2O1 (configuration not stated)	43.5
COc1ccc(NC(=O)N(C)C[C@H]2Oc3ccc(NC(=O)Nc4cccc5ccccc45)cc3CC(=O)N([C@H](C)CO)C[C@@H]2C)cc1	57.0
CN(C)c1nc(N2CCCC2)nc2c1CCN(c1ncc(F)cn1)CC2	-14.8
Cc1ccc(Cl)cc1NC(=O)COc1ccccc1Br	-83.1*
COCC1CN(C(=O)Cc2ccsc2)Cc2c1cnn2C (configuration not stated)	28.5
CN(C)Cc1noc2c1CN(Cc1ccoc1)CC2	-31.7
Cc1ccc(C2(O)CCN(C(=O)c3ccc(Cn4cccn4)o3)CC2)nc1	7.3
Clc1ccc(CCC(Cn2ccnc2)Sc2c(Cl)cccc2Cl)cc1 (configuration not stated)	-85.8*
CCS(=O)(=O)N(C)[C@H]1c2cc(C#N)ccc2OC(C)(C)[C@@H]1O (racemic)	9.1
C=C1SC(=Nc2cccc(OC)c2)N(C(=O)C(c2ccccc2)C2CCCC2)C1(C)C (configuration not stated)	-90.2*
SMILES	Tg IFNy HTS
CCc1ccc(CN2Cc3ccccc3C3(CCN(S(=O)(=O)N(C)C)CC3)C2)o1	-6.0
C#C[C@]1(O)CC[C@H]2[C@@H]3CCc4cc(OC)ccc4[C@H]3CC[C@@]21C	-6.4
Cc1ccc(C)c(NC(=O)c2nnn(Cc3nc(-c4ccc(OC(C)C)cc4)oc3C)c2C)c1	11.0
Cn1cnc([N+](=O)[O-])c1Sc1ncnc2nc[nH]c12	-85.7*
Cn1nc(CNc2ncccn2)c2c1CNCC2	2.1
COc1cc(C)ccc1S(=O)(=O)N1C[C@@H]2COC[C@@]2(CN(C)C)C1	-10.8
CC(CCNC(=O)C(C)n1c2ccccc2c2cnn(C)c(=O)c21)N1CCCC1 (configuration not stated)	0.0
O=C1CCc2cc(S(=O)(=O)N3CCOCC3)cc3c2N1CCC3	113.1
COc1ccc(CCNc2ncnc3c2cnn3-c2ccc(Cl)cc2)cc1OC	-53.0
O=c1cc(O)c2c(=O)n3c4c(cccc4c2o1)CCC3	-15.4
Cc1ccc(S(=O)(=O)Nc2ccc3c(c2)C(=O)N([C@H](C)CO)C[C@@H](C)[C@@H](CN(C)Cc2ccc(C(F)(F)F)cc2)O3)cc1	7.6
COCCN1C(=O)CCc2cc(NS(=O)(=O)c3ccc(C)c(C)c3)ccc21	22.0
Cc1ccc(N2CCCC2=O)cc1S(=O)(=O)Nc1ccc2c(c1)CC(=O)N2	49.2
COC(=O)c1cc2n(n1)CCCN(C(=O)CSc1nc(C)cs1)C2	37.0
CS(=O)(=O)n1nc(-c2cccnc2)nc1NCc1ccc(Cl)cc1	3.2
CCc1cccc(NC(=O)c2nc(Nc3ccc(C)cc3)c3ccccc3n2)c1	88.1
Cn1cnc(S(=O)(=O)Nc2ccccc2SCc2c(F)cccc2Cl)c1	76.9
COc1cccc(S(=O)(=O)Nc2ccc3c(c2)C(=O)N(C)[C@@H]2CC[C@H](CC(=O)NCC4CCCCC4)O[C@H]2CO3)c1	-15.0
CCOc1ccc(N(Cc2nc(-c3ccc(C)cc3)oc2C)S(=O)(=O)c2ccccc2)cc1	15.0
CN1CCOCC2(CCCN(C(=O)Cc3cccs3)C2)C1 (configuration not stated)	-3.1
CC(Cn1cccn1)C(=O)N1CCN(C)C2(CCN(C)CC2)C1 (configuration not stated)	-12.6
CCOc1ccc(Nc2nc3ccccc3nc2Nc2ccc(OCC)cc2)cc1	-100.0*
O=C(NC1CCC12CCN(C(=O)c1ccco1)CC2)c1cnccn1 (configuration not stated)	2.8
Cc1cc(C)n(CC(C)NCc2cnc(-c3ccccc3C)s2)n1 (configuration not stated)	-62.1
Fc1ccc(N2CCCN(Cc3ccc(-c4ccn[nH]4)o3)CC2)cc1	13.9
SMILES	Tg IFNy HTS
CC(C)(C)c1ccc2cc(C#N)c(C#N)cc2c1	-80.0*
COc1cccc(NC(=O)N2CCCC3(C2)Nc2cccnc2NC3=NC2CCCC2)c1 (configuration not stated)	-6.8
Cc1nc(C)c(C(=O)N2CCc3cc(-c4csc(C5CC5)n4)ccc32)s1	-109.0*
CCc1ccc(C(=O)Nc2ccc(-c3nc(Cn4cc(C)cn4)c(C)o3)cc2)cc1	27.0
Cc1ccccc1NC(=O)c1c(O)c2cccnc2n(-c2cccc(F)c2)c1=O	-94.0*
CCN1c2cc(C)ccc2-n2cccc2C12CCN(C(=O)Nc1ccc(F)cc1)CC2	-95.9*
Cc1ncc(-c2ccncc2)c(-c2ccc(CNC(=O)C3CCOC3)cc2)n1 (configuration not stated)	-38.9
Cc1cc(C(=O)Nc2ccc3c(c2)C(=O)N(C)[C@H]2CC[C@H](CC(=O)NCc4ccc(-c5ccccc5)cc4)O[C@@H]2CO3)no1	-35.3
CCN1c2ccccc2C(=O)NC12CCN(C(=O)c1ccc(C)cc1)CC2	-6.0
CCOc1ccc(NC(=O)Cn2c(C)cc(C)nc2=O)cc1	19.5
Cc1cccc(CO[C@@H]2CO[C@]3(CCN(S(=O)(=O)N(C)C)C3)C2)n1	0.3
c1ccc(CCN2CCC3(CC2)CC(N2CCCC2)CO3)cc1 (configuration not stated)	-52.7
COc1ccc(S(=O)(=O)Nc2ccc3c(c2)C(=O)N([C@H](C)CO)C[C@H](C)[C@H](CN(C)Cc2ccc(C(F)(F)F)cc2)OCCCC[C@@H](C)O3)cc1	21.1
Cc1ccc(-c2nnc(-c3nc(NC(C)c4ccccc4)c4ccccc4n3)o2)cc1 (configuration not stated)	-63.4
[O-][NH2+]c1ccc(O)c2ncccc12	-83.7*!
CCOCC(=O)NC1CCc2c(ccc(=O)n2CCn2cccn2)C1 (configuration not stated)	6.3
O=C(O)c1cc(C2CC2)nc2ccc(-c3cccc4c3CCNC4)cc12	1.7
CCCc1ccc(S(=O)(=O)N2CCC3(CC2)Nc2ccccc2-n2cccc23)cc1	44.0
CN(C)C(=O)n1c(C(=O)C2CC2)cc2c1c1ccccc1n2C	115.3
CC(=O)Nc1ccc(NC(=O)C2COc3ccccc3C2)cc1 (configuration not stated)	5.1
O=C(c1ccc(Br)cc1)N1CCc2c([nH]c3ccccc23)C1c1ccccc1 (configuration not stated)	-47.7
Cc1cnn(-c2cc(-c3ccccc3CO)ncn2)c1	59.3
O=C(CCN1CCCO1)N1CCOc2c(O)cc(-c3cccnc3)cc2C1	4.7
Cc1nc(CN(C)Cc2cccc(C(=O)Nc3ccc(F)cc3F)c2)no1	20.0
